# Experimental data from PubChem BioAssay AID1347075 (National Center for Advancing Translational Sciences (NCATS), 2019).
# Out of some 400,000 compounds screened, about 5,500 (1.4%) were called active. About 9% were inconclusive and are not listed. What follows is part of a selection rich in actives, with near analogues and random picks from the rest. Values without a mark were called inactive. Calls come from the whole dose curve; as a rule, active = well fitted cell-killing curve with a large enough effect; inconclusive = small, poorly fitted or top-dose-only effect, or effect the other way; inactive = flat fitted curve, though single readings scatter.
# Assay: qHTS assay for MDR1-selective chemotherapeutics: Primary screen using the parental adenocarcinoma cell KB-3-1; note: nearly all actives have a fitted effect of over 60% in size
# Settings: KB-3-1 viability, CellTiter-Glo ATP luminescence, 72 h; series mostly up to 46.1 µM; activity change, negative = cytotoxic: at the top concentration
# Description: A prime difficulty in effectively treating cancer is the development of cellular resistance to multiple structurally unrelated anticancer drugs, a phenomenon known as multidrug resistance (MDR). […] Numerous strategies to overcome P-gp-mediated MDR have been explored, including the design of drugs that evade recognition and efflux, and development of inhibitors to block efflux and restore drug accumulation. […] An alternative approach is to exploit resistance by identifying drugs that target MDR cells over the non-resistant parental cells from which they were selected. […] The development of MDR1-selective agents represents a new strategy for resolving multidrug resistance, as it remains a long-standing clinical challenge for cancer chemotherapy.
# Our goal is to identify compounds that selectively kill P-gp-expressing MDR cells. We will identify MDR1-selective compounds by comparing toxicity of compounds in the screening library against parental, drug-naive (KB-3-1) adenocarcinoma cells as well as their drug-selected MDR sub-line (KB-V1). The differential toxicity of compounds against these two cell lines will be used to identify MDR1-selective compounds, whose cytotoxicity is potentiated, rather than diminished, by P-gp expression. This assay will be utilized to conduct a quantitative high-throughput screen (qHTS) in collaboration with the NIH Chemical Genomics Center to identify selective agents, and probe hits arising from the screen will be validated using secondary assays and characterized through a well-established follow-up research program. This screen was run against the entire NCGC library collection of about 400,000 compounds.
# NIH Molecular Libraries Probe Production Network [MLPCN]
# NIH Chemical Genomics Center [NCGC]
# PI: Michael Gottesman PhD, National Cancer Institute, NIH
# Briefly, 5 microL of media containing either KB-3-1 cells (columns 1-2, 4-48) are dispensed into Greiner white, treated solid-bottom 1536-well assay plates (media-only control is added to column 3). Compounds are then transferred via Kalypsys pin tool equipped with 1536-pin array (10 nL slotted pins, V&P Scientific, San Diego, CA). Following addition of compound, the plates are incubated at 37 degrees C for 72 hours. CellTiter-Glo (2.5 µL/well) is then added, and the plates are read in a ViewLux reader (Perkin-Elmer, clear luminescence filter, 1 second exposure, 1x binning) following a 10 minute incubation. All cells are dispensed in DMEM phenol-red free media containing 10% FBS.
# Library plates were screened starting from the lowest and proceeding to the highest concentration. Vehicle-only plates, with DMSO being pin-transferred to columns 5-48, will be inserted uniformly at the beginning and the end of each library in order to monitor and record any shifts in the background, which can be affected by reagent dispensers or loss in enzyme activity over time. Screening data will be corrected, normalized, and concentration-effect relationships will be derived by using publicly-available NCGC, NCATS curve fitting algorithms (http://ncgc.nih.gov/pub/openhts).
# % is set by controls: 0 for no effect and ±100 for the full control effect; potency is the fitted concentration of half-maximal effect.
SMILES,Potency,"activity change, negative = cytotoxic"
CCOc1ccccc1NC(=O)CN1CCCN(Cc2cccc(Cl)c2)S1(=O)=O,,4.79%
COc1ccccc1N1CCN(CCCNC(=O)c2cnn(-c3ccccc3Cl)c2C2CCN(C(=O)OC(C)(C)C)CC2)CC1,,-8.96%
Cc1cccc(C)c1NC(=O)CCS(=O)(=O)c1cccc2nsnc12,,19.3%
CCn1cc2nc(SCc3cccc(F)c3)n(CCc3ccccc3)c(=O)c2n1,,-0.543%
O=C(NCCNc1ccc([N+](=O)[O-])cc1Cl)c1ccccc1F,,-1.36%
Cc1cc(C(=O)OCC(=O)NCc2ccco2)c(C)n1-c1ccccc1,4.61 µM (active),
COc1cc(Cn2c3ccc(NC(=O)CC(C)c4ccccc4)cc3c(=O)n2C)ccc1F (stereo not given),16.4 µM (active),
Cc1cc(C)c(NC(=O)CCc2c(C)nc3c(c(C)nn3C(C)(C)C)c2C)c(C)c1,,20.8%
Cc1nn(-c2ccccc2)c(Cl)c1/C=N/NC(=O)c1nn(C)cc1[N+](=O)[O-],18.4 µM (active),
COc1ccccc1CNC(=O)CCCn1c(=O)c2ccccc2n(CC(=O)Nc2ccc(C)cc2Cl)c1=O,,1.36%
CCCC1=Nc2cc(C(=O)NCc3ccco3)ccc2Sc2ccccc21,5.8 µM (active),
CCOc1ccccc1N(C)C(=O)c1cc2c(s1)-c1ccccc1OC2,,3.52%
CCc1ccc(C2CC(=O)c3c([nH]c(C(=O)OCc4ccc(C)cc4)c3C)C2)cc1 (stereo not given),,-10.1%
CCC1CN(S(=O)(=O)c2cc(-c3cc(C)no3)ccc2C)c2cc(C)ccc2O1 (stereo not given),,-0.508%
COc1cccc(NC(=O)Nc2ccc3c(c2)N(C)C(=O)c2ccccc2S3)c1,,-10.8%
COc1ccc(C(=O)/C=C/Nc2ccccn2)cc1,,-7.94%
O=C(Cn1nc(C(F)(F)F)c2c1CCCC2)Nc1ccc(Cl)cc1,,0.234%
CO[C@H]1O[C@@H]2O[C@@]3(C)CC[C@@H]4[C@@H](C)CC[C@@H]([C@H]1C)[C@@]24OO3,,0%
COC(=O)c1ccc(NC(=O)c2cnn(-c3ccc(Cl)cc3)c2C2CCN(C(=O)OC(C)(C)C)CC2)cc1,,5.93%
O=C1OC(C(=O)Nc2cccc(Br)c2)Cc2ccccc21 (stereo not given),,-3.58%
O=C(COC(=O)c1ccccc1OCCOc1ccccc1)Nc1cccc(Br)c1,,0%
O=C(CSc1nnc(-c2ccncc2)n1-c1ccccc1)Nc1ccc(Cl)c(Cl)c1,,-0.827%
Brc1nc2ncnc(NCc3ccco3)c2[nH]1,,-9.05%
COC(=O)C(C)Oc1ccc2c(-c3cccc([N+](=O)[O-])c3)cc(=O)oc2c1 (stereo not given),,-5.69%
CCOC(=O)c1cccc(NC(=O)Cn2cnc3nc4c(cc3c2=O)CCCC4)c1,,8.88%

SMILES,Potency,"activity change, negative = cytotoxic"
CC(NC(=O)c1ccccc1SCC(=O)N1CCCC1)c1ccccc1 (stereo not given),,-7.79%
COc1cc(C(=O)NCc2ccncc2)cc(Br)c1OCc1ccccc1,,-18.9%
OCCNc1ncnc2oc(-c3ccco3)c(-c3ccco3)c12,,-17.6%
Nc1nnc2c(C(F)(F)F)nc3ccccc3n12,,-3.46%
O=C(O)c1ccc(CSc2nc3cccnc3n2Cc2cccc(F)c2)cc1,,5.86%
CCN(CC)S(=O)(=O)c1ccc(N(C)Cc2ccc(C(F)(F)F)cc2)nc1,10.3 µM (active),
O=C(CC(O)(C(F)(F)F)C(F)(F)F)Nc1ccc(Cl)c(Cl)c1,5.17 µM (active),
COCCn1c(CCC(=O)Nc2cc(C)ccc2C)nc2cccnc21,,7.34%
CCn1cc(C(=O)OCC(=O)Nc2cc(C)cc(C)c2)c(=O)c2ccc(C)nc21,,12.9%
CN(C)c1ccc(/C=c2\[nH]c(=O)/c(=C/c3ccc(N(C)C)cc3)[nH]c2=O)cc1,,0.186%
COc1ccc(CNc2nc(NCc3ccc(OC)cc3)c3ncn(C4CCCC4)c3n2)cc1,6.51 µM (active),
O=S(=O)(NCC(c1ccccc1)N1CCc2ccccc21)c1ccccc1 (stereo not given),,-19.2%
COc1cccc(Cn2c(SCc3ccc(C(=O)N4CCC(C)CC4)cc3)nc3ccncc32)c1,,3.38%
O=C(O)COc1ccc(/C=N/O)cc1Br,,9.66%
COc1ccccc1N1CCN(C(=O)c2cn(-c3ccccc3)nc2-c2cccnc2)CC1,,-3.96%
Cc1c(-c2nsc(NC(=O)c3cccc(Cl)c3)n2)nnn1-c1ccccc1C(F)(F)F,23.1 µM (active),
CCCSc1nc2sc3c(c2c(=O)n1-c1cccc(Br)c1)CC(C)(C)OC3,,-5.87%
CC(C)C(=O)Nc1cccc(NC(=S)NC(=O)C(c2ccccc2)c2ccccc2)c1,20.6 µM (active),
CCC(CC)C(=O)N1CCc2cc(OC)c(OC)cc2C1COc1ccc(F)cc1 (stereo not given),,15.8%
CCOC(=O)c1c(-c2cccc(C)c2)csc1NC(=O)c1c(-c2ccccc2)noc1C,5.17 µM (active),
COc1ccc(C)cc1N(CC(=O)N1CCC(C)CC1)S(=O)(=O)c1ccc(C)cc1,,19.4%
COc1ccccc1NC(=O)C1=C(C)Nc2nc(SCC(=O)c3ccc(C)cc3)nn2C1c1ccccc1C (stereo not given),,19.5%
CCOC(=O)C(=Cc1ccccc1)C(=O)c1ccccc1,20.6 µM (active),
CC1=C(C(=O)OCC2CCCCC2)C(c2c(F)cccc2Cl)CC(=O)N1 (stereo not given),,12.9%
O=C(NNC(=S)NC(=O)c1cn(-c2ccccc2)nc1-c1ccccc1)c1ccncc1,8.2 µM (active),

SMILES,Potency,"activity change, negative = cytotoxic"
CCN(CC)S(=O)(=O)c1nnc(NC(=O)COc2ccccc2Cl)s1,,11.8%
Cc1nnc2n1N=C(c1ccc3c(c1)NC(=O)CO3)CS2,,-55.2%
COc1cccc(-c2nnc(SCCOc3ccc4c(C)cc(=O)oc4c3)o2)c1,,6.22%
CCc1ccc(NC(=O)c2cnc3c(-c4ccccc4)c(C)nn3c2C)cc1,,-2.78%
COc1ccc(CCNC(=O)c2ccc(-n3c(C)cc4c3CCCC4)cc2)cc1OC,,2.17%
O=C(NCc1ccc(Cl)cc1)c1ccc2c(c1)nnn2C1CCCC1,,-5.59%
COc1ccc(Cc2nc3ccc(C(=O)NCc4ccccc4Cl)cc3o2)cc1,,-13.2%
COc1ccc(Nc2cc(=O)n(-c3ccccc3)c3c2c(=O)n(C)c(=O)n3C)cc1,,43%
CCOC(=O)c1ccc(NC(=O)CCn2cnnn2)cc1,,8.4%
CC(C)(C)c1cc(C(=O)NN)n(Cc2ccc(Cl)cc2Cl)n1,,4.9%
Cc1nc(N=C(N)N)nc2c(C)cccc12,10.3 µM (active),
COc1ccc2c(c1)c(N1CCCC1=O)c(C(=O)Nc1ccccc1C(F)(F)F)n2C,,3.33%
CSc1ccccc1NC(=O)c1cc(Cl)sc1Cl,,5.25%
COC(=O)CC1Oc2ccccc2-n2cc(-c3ccccc3)nc21 (stereo not given),,-0.952%
CC1(C(=O)NS(=O)(=O)c2ccccc2)CCN1C(=O)C/C=C/c1ccccc1 (stereo not given),,0%
O=C(CN1CCCCCC1)Nc1ccc(S(=O)(=O)N2CCCCC2)cc1,,-4.68%
CCOC(=O)c1cc(-c2sc(NC(=O)c3ccccc3)nc2C)n(CCO)n1,,-1.47%
CCc1ccc(NC(=O)Cn2c(=O)n(CCC(=O)NCc3ccc4c(c3)OCO4)c(=O)c3ccccc32)cc1,,-7.33%
CN(C)c1ccc(C=Nc2ccc(/C=C/c3ccnc4ccccc34)cc2)cc1,,-14.7%
CC(C)(C)NCc1cc(Br)ccc1OC1CCCC1,,-6.93%
CC(=O)Nc1cccc(C(=O)OCC(=O)c2ccc3c(c2)OCO3)c1,,42.1%
Cc1nc2ccc(S(=O)(=O)N(CC(=O)Nc3ccc(F)cc3)Cc3ccccc3)cc2s1,,2.96%
Cc1ccc(S(=O)(=O)C2(S(=O)(=O)c3ccc(C)cc3)CCCC2)cc1,6.51 µM (active),
COc1ccc(OC)c(-c2noc(N3CCN(c4cc(Cl)ccc4C)CC3)n2)c1,,0.175%
CC(NC(=O)CSc1nc2c(cc1C#N)CN(C)CC2)c1ccccc1 (stereo not given),,-1.09%

SMILES,Potency,"activity change, negative = cytotoxic"
COc1ccc2c(c1)c(=Cc1ccc(N(C)C)cc1)c1cc(-c3ccccc3)[n+](C)n12,3.66 µM (active),
O=c1c2ccccc2n(Cc2cccc(Cl)c2)c(=O)n1Cc1ccccc1,,-13.5%
CC1CC(C)CN(C/C=C/c2ccccc2[N+](=O)[O-])C1 (stereo not given),,2.5%
CCOc1ccc(CNCc2c(C(=O)O)c(C)n(Cc3cccc(OC)c3)c2C)cc1OC,,4.24%
COc1ccc(NC(=O)CCN2CCN(CCO)CC2)cc1,,10.1%
CCOC(=O)N1CCN(C(=O)COCc2cc(-c3ccc4c(c3)OCO4)on2)CC1,,-9.83%
COc1ccc(/C=C(\C#N)c2c[nH]c3ccccc23)cc1,1.64 µM (active),
CCc1ccc(NC(=O)CN2C(=O)COc3ccc(S(=O)(=O)N4CCCC4)cc32)cc1,,12.8%
CC(=O)N1c2ccc(S(=O)(=O)N3CCCCCC3)cc2CC1C(=O)NCc1ccccc1C (stereo not given),,5.84%
Cn1c(=O)c2c(SCC(=O)N3CCc4ccccc43)nc(-c3ccc(Cl)cc3)nc2n(C)c1=O,,-2.78%
NC(=O)C1CCN(c2ncc(-c3ccc(Cl)cc3)s2)CC1,,-4.4%
CCCCOc1ccc(NC(=O)c2cc3c(n(-c4ccc(Cl)cc4)c2=O)CCCC3=O)cc1,,-11.6%
Cc1ccccc1NC(=O)c1ccc(COc2ccc3c(C)cc(=O)oc3c2)cc1,,4.61%
COc1cc(OC)cc(C(=O)NCCc2csc3nc(-c4ccccc4F)nn23)c1,,-3.67%
Cc1ccc(N2CCN(C(=O)CCc3c(C)nc4c(c3C)c(=O)n(C)c(=O)n4C)CC2)c(C)c1,,11.6%
COC(=O)COc1cccc2c(=O)n(CC(=O)NCc3ccccc3)ccc12,6.51 µM (active),
Cc1cccc(NC(=O)CCn2c(=O)oc3ccccc32)c1,,-9.78%
Cc1cccc(NC(=O)N2CCN(C)c3ncccc32)c1C,,0.477%
CC(=O)c1c(C)oc2ccc(NS(=O)(=O)c3ccccc3)cc12,,-0.879%
O=C(CSc1cn(CC(=O)N2CCOCC2)c2ccccc12)Nc1ccccc1,,6.27%
Cc1ccc(Cc2cnc(NC(=O)/C(C#N)=C/c3ccc(-c4cccc([N+](=O)[O-])c4)o3)s2)cc1,14.6 µM (active),
Oc1c(C(c2ccc(F)cc2)N2CCN(Cc3ccccc3)CC2)sc2nc(-c3ccco3)nn12 (stereo not given),,7.25%
CCOC(=O)Cc1ccc(NC(=O)Nc2c[nH]c(=O)[nH]c2=O)cc1,,8.46%
CNC(=O)c1cccc2nc3ccccc3nc12,16.4 µM (active),
COc1ccccc1NC(=O)c1cc(N2C(=O)C3C4CCC(C4)C3C2=O)ccc1Cl (stereo not given),,26.6%
